According to PubChem BioAssay (EPA / NIEHS):
Records with an inconclusive call do not appear. The source made the active and inactive calls. The calls were made as follows, unless noted: active = hit-call score of the fitted dose curve at least 0.9, where 1 is the maximum; inconclusive = response in the unintended direction; inactive = score below 0.9.

Assays:
[1] = Tanguay_ZF_120hpf_SWIM_legacy: (Legacy) Oregon State University Tanguay Lab 120 Hour Post-fertilization zebrafish Assay for Swim Bladder Malformation (AID 2283654);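 also: swim bladder malformation in each larva scored yes or no under brightfield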
Outline: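 Dechorionated Tropical 5D wild-type embryos, placed singly from 6 hpf, were statically exposed at 28C to 120 hpf with 0.64% DMSO final; swim bladder malformation was scored present/absent by brightfield microscopy, gain of signal relative to DMSO controls.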

[2] = Tanguay_ZF_120hpf_TRUN_legacy: (Legacy) Oregon State University Tanguay Lab 120 Hour Post-fertilization zebrafish Assay for Truncated Body (AID 2283655)
Outline: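 Tropical 5D wild-type embryos, dechorionated with pronase at 4 hpf, were placed singly in wells at 6 hpf and statically exposed at 28C until 120 hpf, final DMSO 0.64%. Truncated body was scored present/absent by brightfield microscopy.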

[3] = Tanguay_ZF_120hpf_NC_legacy: (Legacy) Oregon State University Tanguay Lab 120 Hour Post-fertilization zebrafish Assay for Notochord and Tail Malformation (AID 2283656)
Outline: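 Dechorionated Tropical 5D wild-type zebrafish embryos, one per well from 6 hpf, statically exposed to 120 hpf at 28C in 0.64% DMSO final. Notochord distortion scored present/absent by brightfield; dead embryos excluded.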

[4] = tested on: Thyroperoxidase (TPO), gene 54314; assay: CCTE_Simmons_AUR_rTPO: CCTE's Amplex UltraRed Assay for Thyroperoxidase (TPO) Inhibition, Simmons Lab (AID 2283662);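 as to AC50: potency for loss of signal meaning inhibition of peroxidase activity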
Outline: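 Rat thyroid microsomal TPO + 25 uM AUR in 200 mM K phosphate; cpd 5 nM–87.5 uM [final], 8 conc, 0.5% DMSO; 300 uM H2O2 starts rxn; 37C dark 30 min; endpoint FI 544/590 nm; n=3.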

[5] = CCTE_Simmons_CellTiterGLO_HEK293T: Viability Assessment in CCTE's Assays for Thyroperoxidase (TPO) Inhibition, Simmons Lab (AID 2283665);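 as to AC50: cells exposed to compound for 24 h before readout; actives reduce ATP signal below DMSO vehicle meaning cytotoxicity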
Outline: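 HEK293T cells in DMEM with 1% FBS, dosed 24 h at 37C with 8 concentrations, 5 nM–87.5 uM final, 0.5% DMSO. ATP measured by CellTiter Glo luminescence; loss of signal vs DMSO, three biological replicates.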

[6] = Tanguay_ZF_120hpf_TR_legacy: (Legacy) Oregon State University Tanguay Lab 120 Hour Post-fertilization zebrafish Assay for Touch Response (AID 2283667)
Outline: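 Tropical 5D wild-type zebrafish embryos were exposed statically in sealed, foil-covered plates at 28C until 120 hpf, with 0.64% (vol/vol) final DMSO. Touch response was scored as present or absent; embryos that died were not scored.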

[7] = read-out: solute carrier (SLC10A1), SLC10A1 (gene 6554); assay: LTEA_HepaRG_SLC10A1: Life Technologies and Expression Analysis (LTEA) Assay for solute carrier (SLC10A1) using HepaRG (AID 2283657; active = hit-call score of the fitted dose curve at least 0.9, where 1 is the maximum; inactive = score below 0.9); conditions: mRNA level, 48 h; actives raise or lower the signal
Outline: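 Differentiated HepaRG cells were plated 48 h, then exposed in serum-free induction medium for 48 h to 8 concentrations (top 100 uM, half-log steps, 0.5% DMSO). SLC10A1 mRNA was quantified by qRT-PCR normalized to ACTB, GAPDH, POLR2A; bidirectional fit versus DMSO.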

[8] = read-out: matrix metalloproteinase-1 (MMP1), MMP1 (gene 4312); assay: LTEA_HepaRG_MMP1: Life Technologies and Expression Analysis (LTEA) Assay for matrix metalloproteinase-1 (MMP1) using HepaRG (AID 2283658; active = hit-call score of the fitted dose curve at least 0.9, where 1 is the maximum; inactive = score below 0.9); conditions: mRNA level, 48 h; actives raise or lower the signal
Outline: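 Differentiated HepaRG cells, plated 48 h then switched to serum-free induction medium, were exposed in duplicate for 48 h to eight half-log concentrations up to 100 uM in 0.5% DMSO; MMP1 mRNA measured by qRT-PCR, normalized to ACTB, GAPDH, POLR2A.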

[9] = read-out: Cytochrome P450 (CYP24A1_1), CYP24A1 (gene 1591); assay: LTEA_HepaRG_CYP24A1_1: Life Technologies and Expression Analysis (LTEA) Assay for Cytochrome P450 (CYP24A1_1) using HepaRG (AID 2283671; active = hit-call score of the fitted dose curve at least 0.9, where 1 is the maximum; inactive = score below 0.9); conditions: mRNA level, 48 h; actives raise or lower the signal
Outline: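 HepaRG, 48 h exposure, 8-pt half-log series from 100 uM in 0.5% DMSO, duplicates. Readout: TaqMan qRT-PCR of CYP24A1 mRNA, housekeeping-normalized (ACTB/GAPDH/POLR2A). Bidirectional curve fit vs DMSO baseline.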

[10] = read-out: ABC Transporter (ABCB1), ABCB1 (gene 5243); assay: CLD_ABCB1_6hr: CellzDirect (CLD) Gene Expression Assay for ABC Transporter (ABCB1) at 6 hours (AID 2283659);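 also: hits raise ABCB1 transcript above the DMSO vehicle baseline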
Outline: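 Primary human hepatocytes (two donor preparations) dosed daily for two days with chemicals at multiple concentrations, 0.2% DMSO vehicle; harvested 6 h post-dose. ABCB1 mRNA induction quantified by qNPA chemiluminescence; gain-of-signal fitted versus DMSO.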

[11] = read-out: Broad substrate specificity ATP-binding cassette transporter ABCG2 (Homo sapiens) (UniProt Q9UNQ0); assay: CLD_ABCG2_6hr: CellzDirect (CLD) Gene Expression Assay for ABC Transporter (ABCG2) at 6 hours (AID 2283660)
Outline: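 Primary human hepatocytes dosed daily with chemicals at multiple concentrations (0.2% DMSO vehicle), harvested 6 h after dosing. ABCG2 mRNA induction read by quantitative nuclease protection assay (qNPA) chemiluminescence; gain of signal fitted against DMSO baseline.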

[12] = read-out: xenobiotic metabolism (CYP1A1), CYP1A1 (gene 1543); assay: CLD_CYP1A1_6hr: CellzDirect (CLD) Gene Expression Assay for xenobiotic metabolism (CYP1A1) at 6 hours (AID 2283661)
Outline: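 Primary human hepatocytes from two donors, compound versus 0.2% DMSO vehicle. CYP1A1 mRNA measured 6 h after dosing by quantitative nuclease protection assay with chemiluminescent read-out; induction fitted relative to DMSO, cytotoxicity flagged by microscopy.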

[13] = read-out: xenobiotic metabolism (CYP2C9), CYP2C9 (gene 1559); assay: CLD_CYP2C9_6hr: CellzDirect (CLD) Gene Expression Assay for xenobiotic metabolism (CYP2C9) at 6 hours (AID 2283664)
Outline: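 Primary human hepatocytes dosed daily with test chemicals at multiple concentrations; harvested at 6 h. CYP2C9 mRNA induction measured by qNPA chemiluminescence. Gain of signal fitted against 0.2% DMSO vehicle; cytotoxicity annotated from phase-contrast morphology.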

[14] = read-out: alkyl and aryl transferase (GSTA2), GSTA2 (gene 2939); assay: CLD_GSTA2_6hr: CellzDirect (CLD) Gene Expression Assay for alkyl and aryl transferase (GSTA2) at 6 hours (AID 2283666)
Outline: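 Primary human hepatocytes from two donor preparations were dosed daily with fresh compound at multiple concentrations, 0.2% DMSO vehicle. GSTA2 mRNA was measured at 6 hours by qNPA chemiluminescence; induction fitted relative to DMSO, with cytotoxicity flagged morphologically.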

[15] = read-out: organic anion transporter (SLCO1B1), SLCO1B1 (gene 10599); assay: CLD_SLCO1B1_6hr: CellzDirect (CLD) Gene Expression Assay for organic anion transporter (SLCO1B1) at 6 hours (AID 2283668);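 also: active means mRNA induction above DMSO baseline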
Outline: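 Primary human hepatocytes dosed daily with test chemicals (multiple concentrations) in 0.2% DMSO vehicle; harvested at 6 h. SLCO1B1 mRNA quantified by qNPA chemiluminescence, fitted as gain-of-signal versus DMSO; cytotoxicity from phase-contrast morphology flagged alongside.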

[16] = read-out: sulfotransferase (SULT2A), SULT2A1 (gene 6822); assay: CLD_SULT2A_6hr: CellzDirect (CLD) Gene Expression Assay for sulfotransferase (SULT2A) at 6 hours (AID 2283669);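 also: hits raise transcript level above the DMSO vehicle baseline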
Outline: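 Primary human hepatocytes from two donor preparations were dosed daily with chemicals or 0.2% DMSO and harvested at 6 h. Transcript induction read by qNPA chemiluminescence, fitted for gain of signal relative to DMSO; morphology-based cytotoxicity annotated.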

[17] = read-out: glucuronosyltransferase (UGT1A1), UGT1A1 (gene 54658); assay: CLD_UGT1A1_6hr: CellzDirect (CLD) Gene Expression Assay for glucuronosyltransferase (UGT1A1) at 6 hours (AID 2283672)
Outline: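 Primary human hepatocytes from two donor preparations, dosed with fresh solutions in 0.2% DMSO, harvested at 6 h. UGT1A1 mRNA measured by qNPA chemiluminescence; induction fitted upward versus DMSO.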

[18] = read-out: xenobiotic metabolism (CYP1A1), CYP1A1 (gene 1543); assay: CLD_CYP1A1_24hr: CellzDirect (CLD) Gene Expression Assay for xenobiotic metabolism (CYP1A1) at 24 hours (AID 2283673);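 also: CYP1A1 mRNA level by quantitative nuclease protection with chemiluminescence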
Outline: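 Primary human hepatocytes dosed daily with fresh solutions in 0.2% DMSO vehicle. mRNA measured at 24 h by quantitative nuclease protection assay with chemiluminescence; gain-of-signal fit versus DMSO, with morphology-based cytotoxicity flags.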

Measured: AC50

Sequence of Broad substrate specificity ATP-binding cassette transporter ABCG2 (Homo sapiens) (Q9UNQ0 whole entry, looked up): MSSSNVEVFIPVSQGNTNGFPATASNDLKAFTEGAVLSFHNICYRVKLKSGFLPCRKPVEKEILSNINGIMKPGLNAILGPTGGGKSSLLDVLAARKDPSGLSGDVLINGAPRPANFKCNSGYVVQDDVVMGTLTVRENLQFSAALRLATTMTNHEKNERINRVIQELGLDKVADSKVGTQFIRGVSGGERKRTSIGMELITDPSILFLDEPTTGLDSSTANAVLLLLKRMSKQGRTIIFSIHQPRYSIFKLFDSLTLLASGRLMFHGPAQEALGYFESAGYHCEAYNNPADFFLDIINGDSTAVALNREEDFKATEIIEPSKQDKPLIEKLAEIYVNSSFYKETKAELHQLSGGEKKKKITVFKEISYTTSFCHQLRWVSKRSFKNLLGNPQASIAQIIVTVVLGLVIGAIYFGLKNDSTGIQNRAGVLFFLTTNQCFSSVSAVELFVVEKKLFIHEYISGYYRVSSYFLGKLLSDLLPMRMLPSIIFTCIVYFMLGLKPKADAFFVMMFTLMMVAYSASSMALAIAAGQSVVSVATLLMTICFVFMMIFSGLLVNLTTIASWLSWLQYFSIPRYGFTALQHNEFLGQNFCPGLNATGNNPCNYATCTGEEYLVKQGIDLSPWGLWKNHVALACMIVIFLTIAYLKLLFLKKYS

Clc1ccc(C(Cl)(Cl)Cl)cc1
inactive: [1] | [2] | [3] | [4] | [5] | [6]

Cc1ccc(O)c(C)c1
inactive: [1] | [2] | [3] | [5] | [6]
active: [4] 18.2 µM

CCC(=O)O[C@H]1CC[C@H]2[C@@H]3CCC4=CC(=O)CC[C@]4(C)[C@H]3CC[C@]12C
inactive: [1] | [2] | [3] | [4] | [6]
active: [5] 9.47 µM

O=S(=O)(O)C(F)(F)C(F)(F)C(F)(F)C(F)(F)F
inactive: [1] | [2] | [3]

N#Cc1ccc(N(CC(N)=O)CC(F)(F)F)cc1C(F)(F)F
inactive: [1] | [2] | [3] | [6]

CCCCCCCCCC[N+](C)(C)CCCCCCCCCC
active: [4] 43.8 µM | [5] 3.92 µM
inactive: [1] | [2] | [3] | [6]

CC(c1ccc(O)cc1)(c1ccc(O)cc1)c1ccc(O)cc1
active: [4] 1.41 µM | [5] 36.9 µM
inactive: [1] | [2] | [3]

CN(C)CCO
inactive: [1] | [2] | [3] | [6]

CCCCCCCCCc1ccc(O)cc1
inactive: [1] | [2] | [3] | [7] | [8] | [6] | [9]
active: [4] 10.5 µM | [5] 15.7 µM

COS(=O)(=O)OC
inactive: [1] | [2] | [3] | [7] | [8] | [5] | [6] | [9]
active: [4] 27 µM

COc1ccc(O)c(C(C)(C)C)c1
inactive: [1] | [2] | [3] | [6]
active: [4] 0.701 µM | [5] 60.5 µM

CCC(C)(CC)c1cc(NC(=O)c2c(OC)cccc2OC)on1
active: [18] 20 µM
not listed: [4] | [5] | [7] | [8] | [9]
inactive: all other assays above

CC(C)(O)C(=O)Nc1ccc([N+](=O)[O-])c(C(F)(F)F)c1
inactive: [1] | [3] | [6]
active: [2] 22.1 µM
